Records with an inconclusive call do not appear. Active and inactive are the calls of the source. The calls were made as follows: active = hit-call score of the fitted dose curve at least 0.9, where 1 is the maximum; inconclusive = response in the unintended direction; inactive = score below 0.9.

Read-out in this test: alkyl and aryl transferase (GSTA2), GSTA2 (gene 2939)
The test can be described thus: CLD_GSTA2_24hr: CellzDirect (CLD) Gene Expression Assay for alkyl and aryl transferase (GSTA2) at 24 hours (AID 2283693). The protocol: CLD_24hr is a cell-based, multiplexed-readout assay that uses hepatocyte, a human liver primary cell, with measurements taken at 24 hours after chemical dosing in a 96-well plate.CLD_GSTA2_24hr is one of 16 assay component(s) measured or calculated from the CLD_24hr assay. It is designed to make measurements of mRNA induction, a form of inducible reporter, as detected with chemiluminescence signals by Quantitative Nuclease Protection Assay (qNPA) technology.Data from the assay component CLD_GSTA2_24hr was analyzed at the endpoint, CLD_GSTA2_24hr, in the positive analysis fitting direction relative to DMSO as the negative control and baseline of activity. Using a type of inducible reporter, gain-of-signal activity can be used to understand changes in the reporter gene as they relate to the gene GSTA2. Furthermore, this assay endpoint can be referred to as a primary readout. To generalize the intended target to other relatable targets, this assay endpoint is annotated to the transferase intended target family, where subfamily is alkyl and aryl transferase.
Human hepatocyte cultures were treated daily for two consecutive days with fresh dosing solutions containing appropriate concentrations of the 320 ToxCast chemicals (chemical identities were blinded to CellzDirect and other ToxCast collaborators), vehicle control (0.2% DMSO), and positive control inducers as summarized in Table 1. Due to the large number of treatment groups and chemicals examined, the ToxCast chemicals were divided into two groups (spanning two independent cultures of hepatocytes from separate donor preparations (Hu778: ToxCast plates 1 and 2; Hu776: ToxCast plates 3 and 4). Each preparation of human hepatocyte cultures was treated with respective vehicle control, medium only control, set of six positive controls/reference chemicals for the five hepatic receptor pathways, and a subset of eight of the ToxCast chemicals (indoxacarb, pyrithiobac-sodium, norflurazon, cyhalofop-butyl, methomyl, thiram, acetochlor, and propiconazole). These replicate data, coupled with internal replicates designed within the blinded ToxCast chemical library, provided additional data to evaluate interindividual differences between hepatocyte preparations and their potential impact on chemical profiles.Cell morphology and integrity were evaluated using phase-contrast microscopy as an indicator of hepatocyte cell health (Tyson & Green, 1987). Cultures for each treatment group (i.e., media, vehicle [0.2% DMSO], positive control inducers [multiple concentrations], and the ToxCast chemicals [multiple concentrations]) were observed and cell morphology was assessed relative to vehicle control cultures at each harvest time point (0, 6, 24, or 48 h). […] Images were evaluated at the conclusion of the study to assess changes in cell integrity and account for the effects of chemical exposure on uncharacteristic changes in concentration-dependent gene expression profiles. The results from these determinations of apparent cytotoxicity were annotated (yes/no) alongside the corresponding qNPA data for reference.At the conclusion of each treatment period, hepatocyte cultures (96-well) were washed with 1 volume of HBSS, lysed by addition of 25 ul ArrayPlate lysis buffer (HTG, Tucson, AZ), and 70 ul/well of Denaturation Oil, denatured by incubation at 95C for 10 min, and frozen at approximately -70C until analysis by nuclease protection assay (qNPA) (Roberts et al., 2007). For qNPA analysis, cell lysates were thawed at 50C for approximately 30 min, qNPA probes were added, and samples were incubated at 95C for 10 min to begin the detection process by denaturing the target RNA, dissociating the duplexes and secondary structure hybridization. At the conclusion of the hybridization period, S1 nuclease reagent was added to each sample to digest all nonprotected nucleotides at 50C for 60-90 min. […]
With `CCc1nn(C)c(C(=O)NCc2ccc(C(C)(C)C)cc2)c1Cl`, the compound was classed as inactive. Regarding `CS/C(C)=N/OC(=O)N(C)SN(C)C(=O)O/N=C(\C)SC`, the call was inactive. As to `C=CCC1=C(C)[C@@H](OC(=O)[C@@H]2[C@@H](C=C(C)C)C2(C)C)CC1=O`, the compound was classed as inactive.

Take `CC1COC(Cn2cncn2)(c2ccc(Oc3ccc(Cl)cc3)cc2Cl)O1` (configuration not stated): the compound was called inactive. Regarding `CCOC(=O)CC(SP(=S)(OC)OC)C(=O)OCC` (configuration not stated), the compound was classed as inactive. Turning to `Cc1c(F)c(F)c(COC(=O)C2C(/C=C(\Cl)C(F)(F)F)C2(C)C)c(F)c1F` (configuration not stated), the compound was classed as inactive. Turning to `CC(Oc1ccc(Cl)cc1Cl)C(=O)O` (configuration not stated), the call was inactive. The result for `CCCCNC(=O)OCC#CI` reads “inactive”. The result for `CCCCOC(=O)c1ccccc1C(=O)OCCCC` reads “inactive”; that for `COc1cnc(OC)n2nc(NS(=O)(=O)c3c(OCC(F)F)cccc3C(F)(F)F)nc12`, “inactive”; that for `CCOC(=O)C(Cl)Cc1cc(-n2nc(C)n(C(F)F)c2=O)c(F)cc1Cl` (configuration not stated), “inactive”.

With `CC(C)(C)c1ccc(CSc2cnn(C(C)(C)C)c(=O)c2Cl)cc1`, the compound was classed as inactive. In the case of `CCNc1nc(Cl)nc(NCC)n1`, the outcome was inactive. The result for `COc1ccc(C(c2ccc(OC)cc2)C(Cl)(Cl)Cl)cc1` reads “inactive”. In the case of `CN(C)C(=S)SSC(=S)N(C)C`, the outcome was inactive.

Turning to `CNC(=O)ON=CC(C)(C)SC`, the outcome was inactive. In the case of `COC(=O)N(OC)c1ccccc1COc1ccn(-c2ccc(Cl)cc2)n1` it was “inactive”; in that of `N#Cc1cc(Br)c(O)c(Br)c1`, “inactive”; in that of `CCNc1nc(Cl)nc(NC(C)C)n1`, “inactive”. In the case of `Oc1ccccc1-c1ccccc1`, the call was inactive. As to `OC(c1ccc(Cl)cc1)(c1cncnc1)c1ccccc1Cl` (configuration not stated), the compound was called inactive. For `O=C(O)c1nc(Cl)ccc1Cl`, the outcome was inactive. Consider `N#CC(CCc1ccc(Cl)cc1)(Cn1cncn1)c1ccccc1` (configuration not stated), for which the result was inactive. Turning to `C#CCOS(=O)OC1CCCCC1Oc1ccc(C(C)(C)C)cc1` (configuration not stated), the result was inactive.

Consider `COC(=O)C(C)Oc1ccc(Oc2ccc(Cl)cc2Cl)cc1` (configuration not stated), for which the result was inactive. As to `Cc1ccc(-c2c(Cl)nc(C#N)n2S(=O)(=O)N(C)C)cc1`, the result was inactive. Regarding `CCCCNC(=O)n1c(NC(=O)OC)nc2ccccc21`, the compound was called inactive. In the case of `COP(=S)(OC)Oc1nc(Cl)c(Cl)cc1Cl` it was “inactive”; in that of `N#Cc1nn(-c2c(Cl)cc(C(F)(F)F)cc2Cl)c(N)c1S(=O)C(F)(F)F` (configuration not stated), “inactive”; in that of `CC(C)C1(C)N=C(c2nc3ccccc3cc2C(=O)O)NC1=O` (configuration not stated), “inactive”. In the case of `COc1nc(C)nc(NC(=O)NS(=O)(=O)c2ccccc2Cl)n1` it was “inactive”. With `C=CCC1=C(C)C(OC(=O)C2C(C=C(C)C)C2(C)C)CC1=O` (configuration not stated), the outcome was inactive. With `COC(=O)c1ccccc1C(=O)OC`, the result was inactive. Take `CO/C=C(/C(=O)OC)c1ccccc1Oc1cc(Oc2ccccc2C#N)ncn1`: the outcome was inactive.

For `COc1nc(C)nc(NC(=O)NS(=O)(=O)c2ccccc2CCC(F)(F)F)n1`, the result was inactive.

Turning to `Fc1ccc(Oc2ccnc3cc(Cl)cc(Cl)c23)cc1`, the compound was classed as inactive. In the case of `CCCCC(CC)COC(=O)c1ccccc1C(=O)OCC(CC)CCCC` (configuration not stated), the outcome was inactive.
